Only some compounds are listed: those with a hit (about 27% of all), similar ones and a draw of the others.
CYP2C19 act = activators of human cytochrome P450 2C19; recombinant CYP2C19, luciferin-H EGE luminescence; hits give high values; 0 = fully inhibited enzyme, 1 = untreated enzyme; activation factor at 5 µM; 96,000 tested, under 10 active; AID 1025;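 active = activation factor of at least 2 at 5 µM in the primary screen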;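 also: 0 = wells with 2.5 mM tranylcypromine and 1 = vehicle-only wells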
CYP2C19 inhib = human CYP2C19 inhibition. P33261. CYP2C19 Supersomes, luciferin-H EGE luminescence, 30 min. inhibition, % at 5 µM. 21% of 96,000 active. AID 778;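 active = CYP2C19 inhibition above a set limit at 5 µM in the primary screen, cut at about 50% in these data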;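 also: plate controls were negative control wells for no effect and 2.5 mM tranylcypromine positive control for full effect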
CYP2C9 activ = increases human cytochrome P450 2C9 activity. P11712. recombinant CYP2C9, luciferin-H conversion, luminescence; hits give high values; factor 1 = untreated enzyme, 0 = blocked. activation factor at 5 µM. 1.4% of 96,000 active;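 active = activation factor of 2 or more for CYP2C9 at a 5 µM dose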;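 also: 0 = sulfaphenazole-blocked wells and 1 = vehicle-only wells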
Target sequence (P11712 whole entry, looked up): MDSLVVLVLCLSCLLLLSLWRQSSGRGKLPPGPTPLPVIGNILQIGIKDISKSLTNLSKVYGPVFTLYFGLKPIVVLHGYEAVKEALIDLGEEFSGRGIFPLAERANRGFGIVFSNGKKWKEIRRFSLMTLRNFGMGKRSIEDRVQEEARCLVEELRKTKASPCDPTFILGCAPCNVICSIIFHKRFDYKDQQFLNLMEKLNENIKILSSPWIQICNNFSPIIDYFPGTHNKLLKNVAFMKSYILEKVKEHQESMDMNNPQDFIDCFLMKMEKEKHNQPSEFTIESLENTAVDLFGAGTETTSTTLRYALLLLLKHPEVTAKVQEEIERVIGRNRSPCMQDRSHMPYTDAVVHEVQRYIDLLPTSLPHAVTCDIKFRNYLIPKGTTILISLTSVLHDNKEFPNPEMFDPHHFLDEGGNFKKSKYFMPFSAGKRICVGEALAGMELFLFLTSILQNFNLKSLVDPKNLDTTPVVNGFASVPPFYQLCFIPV
Cav32 inh = human Cav3.2 channel inhibition, primary screen | AID 449739 | B-score at 10 µM | Cav3.2-expressing cells, Fluo-4 calcium fluorescence FDSS; hits give low values | 4% of 100,000 active | O95180;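 active = single-dose well whose peak fluorescence ratio is a statistical outlier from its plate by either plate-standardised score or position-corrected B-score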
CYP2C9 inh = human CYP2C9 inhibition; P11712; CYP2C9 Supersomes, luciferin-H conversion, luminescence; inhibition, % at 5 µM; 20% of 96,000 active; AID 777;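 active = blocking of liver enzyme CYP2C9 beyond about 50% at 5 µM, limit read from the data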
Starred values were filed as active, the others as inactive; . = no result given.

SMILES | CYP2C19 act | CYP2C19 inhib | CYP2C9 activ | Cav32 inh | CYP2C9 inh
COc1ccc(C(=O)c2cn[nH]c2-c2cc(Cl)ccc2O)cc1 | 0 | 98.5* | 0.1 | -0.55 | 92.4*
CCOc1ccccc1NC1=C(Cl)C(=O)N(Cc2ccccc2)C1=O | 0.5 | 52.3* | 0.3 | -1.87 | 70.4*
CCC(=O)N1CCN(c2ccccc2NC(=O)COc2ccccc2Cl)CC1 | 0.1 | 87.3* | 0.1 | -3.41 | 93.5*
CCN1C(=O)CC(C(=O)Nc2ccc(F)cc2)SC1=Nc1ccc2c(c1)OCO2 (stereo unspecified) | 1.1 | -5.2 | 0.7 | -1.5 | 33.8
Cc1nonc1NC(=O)CSc1nnc(-c2ccoc2C)n1-c1cccc(Cl)c1 | . | . | . | -4.45* | .
CCc1ccc(NC(=O)CS(=O)CC(=O)NCC2OCCc3ccccc32)cc1 (stereo unspecified) | 0.5 | 45.9 | 0.3 | -1.24 | 74.2*
COc1cc2c(cc1NC(=O)Nc1ccc(C)cc1)oc1ccccc12 | 0.9 | 5.6 | 0.7 | -0.0679 | 34.4
O=C(CSc1nc2ccccc2[nH]1)Nc1ccccc1N1CCOCC1 | 0 | 98.3* | 0.2 | 0.15 | 78.8*
COc1ccc(NC(=O)CN2CCN(c3ccc(F)cc3)CC2)cc1Cl | 0.9 | 5.2 | 0.8 | 1.19 | 17.2
O=C(Nc1ccccc1N1CCCCC1)c1ccc(N2C(=O)c3ccccc3C2=O)cc1 | 0.5 | 49.2 | 0.5 | . | 54.6*
COc1ccc(CNC(=O)CCn2c(=O)oc3ccccc32)cc1 | 0.8 | 20.2 | 1 | -0.0701 | 2.3
Nc1nc(SCC(=O)NC2CCCCCC2)[nH]c(=O)c1-c1ccccc1 | 1 | 2.5 | 1.2 | 1.05 | -24.0
COc1ccc(OC)c(NC(=O)Cc2coc3ccc4ccccc4c23)c1 | 0 | 95.6* | 0.7 | -2 | 25.8
CCOC(=O)c1sc(NC(=S)NC(=O)CC(C)C)cc1C | 1.1 | -8.2 | 1.1 | -0.0122 | -8.1
CCOc1c(C(=O)CC)cc2c(C)cc(=O)oc2c1C | . | . | . | -0.0143 | .
CC(=O)Nc1nc(-c2ccccc2)nc(C)c1C(C)=O | 1 | -3.0 | 1 | -1.43 | -4.6
CCCN1C2=NS(=O)(=O)CCN2c2ccccc21 | 1 | -1.0 | 1.2 | -0.331 | -20.9
Cc1cc(C)cc(N(CC(=O)N2CCN(Cc3ccccc3)CC2)S(=O)(=O)c2c(C)noc2C)c1 | 1.1 | -10.1 | 1 | 0.149 | -4.4
O=C(O)CC(CC(=O)Nc1nncs1)c1ccccc1 (stereo unspecified) | 1 | -0.4 | 1.1 | -2.3 | -7.8
c1ccc2c(c1)nnn2-c1ncnc2sc3c(c12)CCCC3 | 0.9 | 11.0 | 2.1* | -2.41 | -107.3
CC(C)CCn1c(=O)c2ccccc2n2c(CN3C(=O)NC4(CCC(C)CC4)C3=O)nnc12 (stereo unspecified) | 1 | -0.1 | 0.9 | 0.994 | 12.8
COc1ccc(-c2nsc(C(=O)N(c3ccc(F)cc3)C(C(=O)NC3CCCC3)c3ccc(OC)cc3)c2N)cc1 (stereo unspecified) | 1.1 | -6.5 | 0.9 | -3.43 | 9.7
Cc1cccc(NC(=O)CS(=O)(=O)c2cn(C)c3ccccc23)c1 | 0.4 | 55.8* | 1.1 | 0.0589 | -10.9
Cc1cc(C)n(C(C)n2nc(C)cc2C)n1 | 0.8 | 17.4 | 1.1 | -0.0395 | -8.4
O=C(N[C@@H](c1ccccc1)[C@@H]1C[C@H]1C(=O)O)OCc1ccccc1 | . | . | . | 0.666 | .
SMILES | CYP2C19 act | CYP2C19 inhib | CYP2C9 activ | Cav32 inh | CYP2C9 inh
CCCc1oc2c(c(=O)c1CC)C(=O)CC(C)(C)C2 | 0.6 | 40.8 | 0.8 | 0.475 | 22.1
N=c1nc(SCCC(=O)O)ss1 | 1 | -1.9 | 1 | -0.115 | 0.8
Cc1csc(SCC(=O)Nc2cccc3nsnc23)n1 | 0.4 | 55.3* | 0.2 | -3.21 | 76.6*
Cn1c(-c2ccc[nH]c2=O)nc2cc(Cl)ccc21 | . | . | . | 0.86 | .
Cn1nnnc1SCC(=O)N1c2ccccc2CCc2ccccc21 | 0.7 | 28.8 | 0.9 | 0.00831 | 12.2
COC(=O)c1ccccc1NC(=O)CN(C)S(=O)(=O)c1ccc(OC)c(C)c1 | 0 | 99.6* | 1.1 | -3.63 | -14.2
CCN(CC)S(=O)(=O)c1ccc(C(=O)Nc2c3c(nn2C(C)(C)C)CS(=O)(=O)C3)cc1 | 1 | -3.3 | 0.2 | 0.69 | 76.2*
CC1C(=O)CC(c2ccccc2)N(C)C1c1ccccc1 (stereo unspecified) | 0 | 99.5* | 0.1 | 1.58 | 90.0*
C=C1CCN([C@@H](Cc2ccccc2)C(=O)NC2CCN(Cc3ccccc3)CC2)S(=O)(=O)c2ccccc21 | . | . | . | 1.45 | .
O=C(CSc1n[nH]c(-c2ccccc2Br)n1)NC(=O)NCc1ccco1 | 0.6 | 35.9 | 0.4 | -1.02 | 58.9*
O=C(O)CCCNC(=O)OCc1ccccc1 | 1 | -4.6 | 1 | -0.0393 | 0.0
CCC(NC(=O)Nn1cnnc1)(C(F)(F)F)C(F)(F)F | . | . | . | 0.164 | .
Cc1cc(C(=O)CSc2nnnn2C)c(C)n1CCc1ccc(F)cc1 | 0.3 | 65.1* | 0.9 | 0.301 | 14.6
Clc1ccc(CSc2nnc(CN3CCOCC3)n2-c2ccccc2)cc1Cl | 0.2 | 84.4* | 0.4 | -3.4 | 61.8*
O=C(CCSc1ccccc1)Nc1ccc(OCc2ccccc2)cc1 | 1 | -4.8 | 0.9 | -0.293 | 5.9
O=C(NCCCN1CCCC1=O)c1cccc(C(F)(F)F)c1 | 0.6 | 44.6 | 0.2 | 1.62 | 77.1*
CCOc1ccc(N(CC(=O)NC2CCCC2)C(=O)CSc2nnc(COc3ccccc3)o2)cc1 | 0.6 | 41.6 | 0.4 | -5.37* | 57.8*
CC(Oc1ccc(Cl)cc1Cl)C(=O)NCCCN1CCOCC1 (stereo unspecified) | 0.4 | 58.3* | 1.1 | 0.888 | -9.8
CCOc1ccc(C(O)c2nccn2Cc2ccccc2)cc1 (stereo unspecified) | 0.2 | 79.8* | 0.7 | 0.17 | 34.7
O=C(CSc1nc2c(c(=O)n1-c1ccccc1)SCC2)N1CCN(c2ccccc2)CC1 | 0.2 | 82.5* | 0.4 | 1.3 | 63.0*
CS(=O)(=O)N1CCC(C(=O)NCC2CCCO2)CC1 (stereo unspecified) | 1 | -1.7 | 1.1 | 0.0176 | -7.5
O=C(CN1C(=O)NC2(CCCC2)C1=O)Nc1ccccc1F | 0.8 | 15.2 | 2.3* | 0.728 | -125.9
CC[C@H](C)/C=C(C)/C=C/C(=O)Cc1cc(O)c(C)c(O)c1C=O | . | . | . | -3.64* | .
CCOC(=O)C1=C(C)Nc2ncnn2C1c1cccnc1 (stereo unspecified) | 0.9 | 5.4 | 0.9 | 0.0109 | 8.1
CCCCCn1c(=O)[nH]c2cc(C(=O)NCc3ccc4c(c3)OCO4)ccc2c1=O | 0.6 | 44.3 | 0.6 | -2.06 | 36.4
SMILES | CYP2C19 act | CYP2C19 inhib | CYP2C9 activ | Cav32 inh | CYP2C9 inh
CN(CC(=O)Nc1ccc(Cl)cc1)CC(=O)Nc1cc(Cl)ccc1C#N | 0.4 | 62.9* | 1.2 | -3.63 | -23.5
CC[C@@H](C)CN1C(=O)N[C@@H](c2ccccc2)C(C(C)=O)=C1C | . | . | . | 0.191 | .
COc1ccc(-n2c(N3CCN(C)CC3)nc3sc4c(c3c2=O)CCCCC4)cc1 | 0.4 | 63.5* | 0.6 | -0.0785 | 41.2
COc1ccc(S(=O)(=O)N(C)CC(=O)Nc2ccc(C(F)(F)F)cc2)cc1Cl | 0.9 | 6.7 | 0.4 | 0.963 | 56.6*
O=Cc1ccc(OC(=O)C2CC(=O)N(c3ccc(F)cc3)C2)cc1 (stereo unspecified) | 1 | -4.7 | 1 | 0.382 | -1.4
C#CCNC(=O)C1=C[C@@H](c2ccc3c(c2)OCO3)C[C@@H](OCc2ccc(CO)cc2)O1 | . | . | . | 0.283 | .

Source: PubChem BioAssay (several laboratories)
